Reference: PubChem BioAssay (NCATS)
Results filed as inconclusive are left out. Activity calls are given as the source filed them. Unless noted, calls follow the shape of the dose curve; as a rule, active = well fitted curve in the direction sought with a large enough effect; inconclusive = small, poorly fitted or top-dose-only effect, or another doubt; inactive = no such curve, though single readings can be large; an effect the other way counts as inactive or inconclusive.

What was measured:
[1] = AP1 Signaling Pathway (AID 357; active = well fitted curve in either direction with a large enough effect, not every such curve was filed as active;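 also: ME-180 reporter cells stimulated with EGF at its EC50 level; % is scaled to controls: 0 for no effect and ±100 for the full control effect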); settings: ME-180 AP-1-bla reporter, EGF-induced, beta-lactamase ratio, 5 h; at 7.69 µM (top of the series) unless noted
Procedure, shortened: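 AP-1-bla ME-180 cells, Opti-MEM + 0.5% dialyzed FBS, plated overnight 37 °C. Cpd titration + EC50 EGF, 5 h 37 °C. CCF4 2.5 h RT; ex 405, em 460/530 ratio → %activity, AC50.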

[2] = target: Cytochrome P450 1A2 (Homo sapiens) (UniProt P05177); assay: p450-cyp1a2 (AID 410; calls by dose curve; also: potency is read from the fitted curve at half-maximal effect)
Cytochrome P450 1A2 (Homo sapiens), sequence (P05177 whole entry, looked up): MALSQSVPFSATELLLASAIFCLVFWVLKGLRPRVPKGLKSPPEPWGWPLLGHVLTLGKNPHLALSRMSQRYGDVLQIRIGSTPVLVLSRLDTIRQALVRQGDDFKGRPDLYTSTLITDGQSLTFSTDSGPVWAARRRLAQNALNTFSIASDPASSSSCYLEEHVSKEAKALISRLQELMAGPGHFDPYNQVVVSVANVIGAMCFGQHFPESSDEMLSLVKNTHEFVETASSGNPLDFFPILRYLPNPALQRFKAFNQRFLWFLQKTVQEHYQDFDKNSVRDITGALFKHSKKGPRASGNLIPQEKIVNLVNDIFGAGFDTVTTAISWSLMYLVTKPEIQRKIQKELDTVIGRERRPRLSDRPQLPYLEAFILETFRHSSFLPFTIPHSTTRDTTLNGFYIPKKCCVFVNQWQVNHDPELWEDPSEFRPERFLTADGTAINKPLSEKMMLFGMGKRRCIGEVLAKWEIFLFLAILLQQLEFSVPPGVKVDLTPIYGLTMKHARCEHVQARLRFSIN
Procedure, shortened: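 Luminescent readout of luciferin formed from Luciferin-ME by human CYP1A2; data normalized against complete inhibition by 57 uM furafylline. Enzyme 20nM, substrate 100uM at Km, 100mM KPO4 buffer, 60 min reaction at room temperature.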

[3] = Stat Signaling Pathway (AID 446; active = well fitted curve in either direction with a large enough effect, not every such curve was filed as active;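 also: ME-180 cervical cancer cells given 40 pM IL-6 alongside compound; SIE-controlled beta-lactamase reporter measured as 460/530 nm FRET emission ratio; % is scaled to controls: 0 for no effect and ±100 for the full control effect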)
Procedure, shortened: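 Screening format detects activators and inhibitors alike: ME-180 SIE-bla cells stimulated at 40 pM IL-6 for 5 hrs with compound, then dual-emission beta-lactamase read at 405 nm excitation.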

[4] = target: Glucocorticoid receptor (Homo sapiens) (UniProt P04150); assay: GR-EFC Redistribution (AID 451; calls by dose curve; also: potency is read from the fitted curve at half-maximal effect); settings: CHO-K1 GR-EFC translocation, beta-gal luminescence, 2 h
Glucocorticoid receptor (Homo sapiens), sequence (P04150 whole entry, looked up, the tested form may be a part): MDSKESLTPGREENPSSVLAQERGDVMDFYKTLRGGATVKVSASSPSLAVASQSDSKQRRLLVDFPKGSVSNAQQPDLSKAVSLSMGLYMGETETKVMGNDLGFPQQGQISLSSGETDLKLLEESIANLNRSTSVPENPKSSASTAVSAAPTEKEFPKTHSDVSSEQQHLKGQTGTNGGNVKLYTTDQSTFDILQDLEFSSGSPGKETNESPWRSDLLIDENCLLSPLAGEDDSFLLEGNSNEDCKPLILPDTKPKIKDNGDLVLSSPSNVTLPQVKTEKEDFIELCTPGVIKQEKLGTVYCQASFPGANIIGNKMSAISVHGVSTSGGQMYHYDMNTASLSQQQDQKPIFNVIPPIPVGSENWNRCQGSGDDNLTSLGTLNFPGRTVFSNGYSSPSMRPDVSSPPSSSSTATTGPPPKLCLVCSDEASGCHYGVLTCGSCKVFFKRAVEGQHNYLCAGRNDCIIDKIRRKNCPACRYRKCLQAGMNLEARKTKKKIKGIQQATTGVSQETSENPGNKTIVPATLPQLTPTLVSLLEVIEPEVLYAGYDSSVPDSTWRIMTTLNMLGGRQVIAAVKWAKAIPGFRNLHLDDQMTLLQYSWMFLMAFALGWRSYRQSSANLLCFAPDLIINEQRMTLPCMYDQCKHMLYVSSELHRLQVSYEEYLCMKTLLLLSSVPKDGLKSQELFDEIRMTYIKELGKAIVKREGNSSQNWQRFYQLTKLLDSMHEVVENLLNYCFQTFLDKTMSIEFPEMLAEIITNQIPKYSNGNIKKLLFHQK
Procedure, shortened: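 Translocation of GR-ED fusion to nuclear EA restores b-gal, read by luminescence after 1 h room-temperature detection. Engineered CHO-K1 biosensor cells, 1,000/well, exposed 2 h at 37 C to titrations up to 46 uM final.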

[5] = target: Mitogen-activated protein kinase 10 (Mus musculus) (UniProt Q61831); assay: JNK3 AlphaScreen Assay (AID 530; active = well fitted curve in either direction with a large enough effect, not every such curve was filed as active;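 also: kinase came from lysate of stimulated human HepG2 cells; signal reports phosphorylation of biotinylated GST-cJun 1-79 at Ser73 with 10 µM ATP; % is scaled to controls: 0 for no effect and ±100 for the full control effect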)
Procedure, shortened: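 Compound titrations were preincubated 15 minutes at room temperature with substrate, antibody and pre-activated JNK3-containing HepG2 lysate. Reactions were started with 10 uM ATP and stopped with EDTA-containing bead buffer for AlphaScreen detection.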

[6] = target: Cytochrome P450 3A4 (Homo sapiens) (UniProt P08684); assay: qHTS Assay for Inhibitors and Substrates of Cytochrome P450 3A4 (AID 884); also: potency is read from the fitted curve at half-maximal effect; nearly all actives have a fitted effect of over 50% in size
Cytochrome P450 3A4 (Homo sapiens), sequence (P08684 whole entry, looked up): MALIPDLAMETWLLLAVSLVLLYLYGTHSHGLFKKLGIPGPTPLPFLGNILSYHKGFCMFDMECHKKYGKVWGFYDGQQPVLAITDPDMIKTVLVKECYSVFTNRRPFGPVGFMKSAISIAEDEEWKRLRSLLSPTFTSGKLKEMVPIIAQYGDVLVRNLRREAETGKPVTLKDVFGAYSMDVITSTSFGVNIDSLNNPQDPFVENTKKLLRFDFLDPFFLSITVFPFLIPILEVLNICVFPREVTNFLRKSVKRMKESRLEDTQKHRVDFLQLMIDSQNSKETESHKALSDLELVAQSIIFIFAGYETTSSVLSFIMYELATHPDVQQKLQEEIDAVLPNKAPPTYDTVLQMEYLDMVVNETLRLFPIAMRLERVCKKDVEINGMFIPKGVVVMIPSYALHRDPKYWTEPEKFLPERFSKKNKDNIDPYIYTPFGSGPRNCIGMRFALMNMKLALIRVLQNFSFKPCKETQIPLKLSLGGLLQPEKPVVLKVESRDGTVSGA
Procedure, shortened: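 20 nM human CYP3A4 with 25 uM Luciferin-PPXE (at KM) in 200 mM KPO4, preincubated 10 min with compound; NADPH regeneration started a 60 min RT reaction. Luciferin detected by luminescence, normalized to 57 uM ketoconazole as full inhibition.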

[7] = target: Cytochrome P450 3A4 (Homo sapiens) (UniProt P08684); assay: qHTS Assay for Activators of Cytochrome P450 3A4 (AID 885); also: nearly all actives have a fitted effect of over 65% in size
Procedure, shortened: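 Steps: enzyme/substrate mix dispensed; compound added, 10 min RT; NADPH regeneration solution added, 60 min RT; luciferin detection buffer stops reaction; 20 min later luminescence measured.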

[8] = target: Cytochrome P450 2D6 (Homo sapiens) (UniProt P10635); assay: qHTS Assay for Inhibitors and Substrates of Cytochrome P450 2D6 (AID 891); also: potency is read from the fitted curve at half-maximal effect; nearly all actives have a fitted effect of over 60% in size
Procedure, shortened: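 Human CYP2D6 (5 nM) with 30 uM Luciferin-ME EGE (at Km) in 100 mM KPO4, compound preincubated 10 min, then NADPH regeneration system for 60 min at room temperature. Luciferin read by luminescence; normalized to 1.43 uM quinidine.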

[9] = target: Cytochrome P450 2C19 (Homo sapiens) (UniProt P33261); assay: qHTS Assay for Inhibitors and Substrates of Cytochrome P450 2C19 (AID 899); also: potency is read from the fitted curve at half-maximal effect; nearly all actives have a fitted effect of over 60% in size
Procedure, shortened: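 5nM enzyme + 10uM Luciferin-H EGE (=KM), 50mM KPO4; cpd pin-transferred, 10 min 37C; NADPH regen, 60 min 37C; stopped w/ luciferin detection reagent, 20 min; luminescence. Normalized to 57uM ketoconazole (AC100).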

[10] = target: Dual specificity protein kinase CLK4 (Homo sapiens) (UniProt Q9HAZ1); assay: qHTS Assay for Inhibitors of CDC-like Kinase 4 (Kinase-Glo Assay) (AID 1770); also: nearly all actives have a fitted effect of over 65% in size; also: potency is read from the fitted curve at half-maximal effect
Dual specificity protein kinase CLK4 (Homo sapiens), sequence (Q9HAZ1 whole entry, looked up): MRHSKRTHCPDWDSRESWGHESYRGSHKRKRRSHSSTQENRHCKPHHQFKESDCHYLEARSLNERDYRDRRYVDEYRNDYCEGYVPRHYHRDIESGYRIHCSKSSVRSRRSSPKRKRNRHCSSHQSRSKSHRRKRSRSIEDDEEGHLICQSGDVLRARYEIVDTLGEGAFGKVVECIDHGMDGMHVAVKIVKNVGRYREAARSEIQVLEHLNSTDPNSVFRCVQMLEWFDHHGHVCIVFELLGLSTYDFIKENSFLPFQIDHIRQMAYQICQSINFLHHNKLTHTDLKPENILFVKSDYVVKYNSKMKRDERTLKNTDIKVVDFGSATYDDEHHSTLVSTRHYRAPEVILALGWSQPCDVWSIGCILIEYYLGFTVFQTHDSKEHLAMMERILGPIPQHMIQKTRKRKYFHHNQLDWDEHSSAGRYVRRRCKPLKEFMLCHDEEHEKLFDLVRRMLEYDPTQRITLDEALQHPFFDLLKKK
Procedure, shortened: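 Luminescent ATP-depletion read-out (Kinase-Glo) after 4.5 h room-temperature reaction of Clk4 (25 nM final) with RS peptide (100 uM) and ATP (1 uM), pH 7.5 Tris buffer with MgCl2 and DTT.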

[11] = target: Dual specificity protein kinase CLK4 (Homo sapiens) (UniProt Q9HAZ1); assay: qHTS Assay for Inhibitors of CDC-like Kinase 4 (ADP-Glo Assay) (AID 1771); also: nearly all actives have a fitted effect of over 70% in size; also: potency is read from the fitted curve at half-maximal effect
Procedure, shortened: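 Luminescence from ADP-Glo reports ADP produced by 25 nM Clk4 acting on 100 uM RS repeat peptide with 1 uM ATP over 1 hr at room temperature; residual ATP is depleted before ADP is converted to ATP for detection.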

[12] = target: Ubiquitin carboxyl-terminal hydrolase 1 (Homo sapiens) (UniProt O94782); assay: Inhibitors of USP1/UAF1: Pilot qHTS (AID 504865);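 also: rhodamine fluorescence freed from ubiquitin-rhodamine substrate followed over time; top concentration of the series differs between compounds; % is scaled to controls: 0 for no effect and ±100 for the full control effect; nearly all actives have a fitted effect of over 35% in size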
Ubiquitin carboxyl-terminal hydrolase 1 (Homo sapiens), sequence (O94782 whole entry, looked up): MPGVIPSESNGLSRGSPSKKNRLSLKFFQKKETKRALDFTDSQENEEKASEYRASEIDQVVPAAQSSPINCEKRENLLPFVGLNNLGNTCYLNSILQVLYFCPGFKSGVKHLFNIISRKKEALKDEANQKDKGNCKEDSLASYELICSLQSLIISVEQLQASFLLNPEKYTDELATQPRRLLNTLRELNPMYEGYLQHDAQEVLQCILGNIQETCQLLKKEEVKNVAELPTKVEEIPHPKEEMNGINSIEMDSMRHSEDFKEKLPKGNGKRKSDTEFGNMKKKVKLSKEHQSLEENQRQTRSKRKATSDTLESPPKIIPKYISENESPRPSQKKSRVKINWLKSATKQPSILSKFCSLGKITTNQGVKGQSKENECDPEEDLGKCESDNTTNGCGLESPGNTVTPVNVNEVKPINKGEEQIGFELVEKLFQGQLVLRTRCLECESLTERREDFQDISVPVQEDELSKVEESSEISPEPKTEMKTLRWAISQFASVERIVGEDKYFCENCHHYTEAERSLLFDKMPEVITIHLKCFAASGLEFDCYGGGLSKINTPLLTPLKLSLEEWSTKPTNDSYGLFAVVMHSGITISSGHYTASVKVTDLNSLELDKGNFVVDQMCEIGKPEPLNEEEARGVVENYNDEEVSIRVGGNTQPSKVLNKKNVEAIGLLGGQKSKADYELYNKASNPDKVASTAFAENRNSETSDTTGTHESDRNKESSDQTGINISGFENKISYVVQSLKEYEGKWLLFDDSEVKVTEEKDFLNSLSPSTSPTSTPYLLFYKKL
Procedure, shortened: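 Deubiquitinase activity followed as kinetic rhodamine fluorescence release from 150 nM Ub-Rho. 1 nM USP1/UAF1 with compound, after 15 min room-temperature preincubation, in HEPES pH 7.8 buffer containing TCEP, EDTA, BSA and Tween-20.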

[13] = target: Rap guanine nucleotide exchange factor 3 (Homo sapiens) (UniProt O95398); assay: Confirmatory qHTS for antagonist of cAMP-regulated guanine nucleotide exchange factor 3 (EPAC1) (AID 1645880); settings: EPAC1 Rap1B-BODIPY-GDP exchange, fluorescence; activity, negative = inhibition: at 115 µM (top of the series); also: nearly all actives have a fitted effect of over 55% in size; also: potency is read from the fitted curve at half-maximal effect;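 as to activity, negative = inhibition: plate controls were DMSO only for no effect and full effect of the ATA control for full effect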
Rap guanine nucleotide exchange factor 3 (Homo sapiens), sequence (O95398 whole entry, looked up): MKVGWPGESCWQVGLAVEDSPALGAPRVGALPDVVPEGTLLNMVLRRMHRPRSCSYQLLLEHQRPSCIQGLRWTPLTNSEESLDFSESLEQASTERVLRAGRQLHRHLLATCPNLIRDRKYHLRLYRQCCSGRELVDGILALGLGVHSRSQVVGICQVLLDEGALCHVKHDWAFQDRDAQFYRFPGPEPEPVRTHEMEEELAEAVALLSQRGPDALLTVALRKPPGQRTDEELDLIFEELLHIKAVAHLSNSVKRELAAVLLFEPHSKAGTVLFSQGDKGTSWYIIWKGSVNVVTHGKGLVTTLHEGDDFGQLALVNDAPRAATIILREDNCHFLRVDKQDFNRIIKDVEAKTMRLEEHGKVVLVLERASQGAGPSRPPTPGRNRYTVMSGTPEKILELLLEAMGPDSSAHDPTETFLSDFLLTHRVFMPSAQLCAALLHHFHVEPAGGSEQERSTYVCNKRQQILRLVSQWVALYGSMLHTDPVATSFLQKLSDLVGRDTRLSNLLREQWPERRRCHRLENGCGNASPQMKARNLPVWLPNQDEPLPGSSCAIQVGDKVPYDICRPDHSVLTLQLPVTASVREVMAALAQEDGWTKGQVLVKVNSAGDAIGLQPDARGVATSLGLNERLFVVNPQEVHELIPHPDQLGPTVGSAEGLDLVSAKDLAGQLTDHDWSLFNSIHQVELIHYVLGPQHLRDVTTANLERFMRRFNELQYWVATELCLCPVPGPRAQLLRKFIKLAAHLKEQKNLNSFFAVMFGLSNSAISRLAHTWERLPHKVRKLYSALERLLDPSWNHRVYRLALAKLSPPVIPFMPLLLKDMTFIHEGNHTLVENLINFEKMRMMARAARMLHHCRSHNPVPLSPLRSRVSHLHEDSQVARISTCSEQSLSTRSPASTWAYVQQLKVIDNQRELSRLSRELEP
Procedure, shortened: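 Nucleotide exchange uses 100 nM EPAC1, 250 nM RAP1B-BODIPY-GDP and 50 uM GDP, with compounds in a concentration-titration series. After 5 min at room temperature, fluorescence (480 nm ex/540 nm em) is read every 5 min for 30 min. Data are normalized to control ATA and DMSO.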

[14] = target: Rap guanine nucleotide exchange factor 3 (Homo sapiens) (UniProt O95398); assay: Confirmatory qHTS for agonist of cAMP-regulated guanine nucleotide exchange factor 3 (EPAC1) (AID 1645881); also: nearly all actives have a fitted effect of over 75% in size; also: potency is read from the fitted curve at half-maximal effect;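 as to activation: EPAC1 catalysed release of BODIPY-GDP from Rap1B seen as fluorescence loss; 100% = effect of cAMP agonist control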
[15] = target: Rap guanine nucleotide exchange factor 4 (Homo sapiens) (UniProt Q8WZA2); assay: Confirmatory qHTS for agonist of cAMP-regulated guanine nucleotide exchange factor 4 (EPAC2) (AID 1645884);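 also: nucleotide exchange releases bodipy-GDP from Rap1 and this lowers its fluorescence; nearly all actives have a fitted effect of over 65% in size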; also: potency is read from the fitted curve at half-maximal effect; as to activation: % is scaled to controls: 0 for no effect and ±100 for the full control effect
Rap guanine nucleotide exchange factor 4 (Homo sapiens), sequence (Q8WZA2 whole entry, looked up): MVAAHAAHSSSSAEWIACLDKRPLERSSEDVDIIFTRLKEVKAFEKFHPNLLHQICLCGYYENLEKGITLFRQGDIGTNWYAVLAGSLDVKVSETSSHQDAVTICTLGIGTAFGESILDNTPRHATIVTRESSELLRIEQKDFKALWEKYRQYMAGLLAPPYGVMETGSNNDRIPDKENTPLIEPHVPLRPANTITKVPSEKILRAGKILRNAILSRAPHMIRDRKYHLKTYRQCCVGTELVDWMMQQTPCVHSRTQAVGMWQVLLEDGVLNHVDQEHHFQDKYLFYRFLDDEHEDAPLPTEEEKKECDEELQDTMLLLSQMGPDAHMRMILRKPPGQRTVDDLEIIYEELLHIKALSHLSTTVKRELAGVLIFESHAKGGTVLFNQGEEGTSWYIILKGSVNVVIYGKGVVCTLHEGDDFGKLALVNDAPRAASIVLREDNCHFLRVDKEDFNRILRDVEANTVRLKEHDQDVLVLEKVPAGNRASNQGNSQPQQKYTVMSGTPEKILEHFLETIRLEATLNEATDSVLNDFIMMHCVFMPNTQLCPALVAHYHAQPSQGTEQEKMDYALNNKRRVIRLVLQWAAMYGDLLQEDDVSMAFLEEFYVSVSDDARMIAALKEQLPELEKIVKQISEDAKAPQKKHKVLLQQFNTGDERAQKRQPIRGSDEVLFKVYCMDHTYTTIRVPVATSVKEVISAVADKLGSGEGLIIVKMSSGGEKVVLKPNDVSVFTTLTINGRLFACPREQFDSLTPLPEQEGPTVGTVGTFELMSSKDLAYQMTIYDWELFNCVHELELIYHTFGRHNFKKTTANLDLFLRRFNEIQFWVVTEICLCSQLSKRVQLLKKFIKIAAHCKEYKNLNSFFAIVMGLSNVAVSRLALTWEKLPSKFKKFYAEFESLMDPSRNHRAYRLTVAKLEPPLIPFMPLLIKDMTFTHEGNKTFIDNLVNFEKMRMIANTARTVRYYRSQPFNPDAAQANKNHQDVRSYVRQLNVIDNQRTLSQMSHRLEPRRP

[16] = target: Rap guanine nucleotide exchange factor 4 (Homo sapiens) (UniProt Q8WZA2); assay: Confirmatory qHTS for antagonist of cAMP-regulated guanine nucleotide exchange factor 4 (EPAC2) (AID 1645885); also: nearly all actives have a fitted effect of over 25% in size; also: potency is read from the fitted curve at half-maximal effect
[17] = Confirmation and Secondary Assay for Modulators of Hemoglobin Beta Chain Splicing at IVS2 654 locus (AID 910);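 also: HeLa cells stably carrying EGFP split by mutant beta-globin IVS2-654 intron; % of control where 0% means no effect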
Procedure, shortened: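 Readout: per-well total peak green fluorescence (488 nm ex, 500–520 nm em) from objects 5–250 µm, reflecting correct splicing of an EGFP-654 reporter. Compounds were applied for 2 days at 37 °C to overnight-plated HeLa EGFP-654 cells; controls were DMSO and 500 nM IVS2-654 PNA.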

[18] = Confirmation and Secondary Assay for Modulators of Hemoglobin Beta Chain Splicing at IVS2 705 locus (AID 930);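 also: HeLa cells stably expressing the EGFP-705 splicing reporter; GFP fluorescence per well restored by corrected splicing of the IVS2-705 intron in EGFP; % of control where 0% means no effect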
Procedure, shortened: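 Read-out: total peak GFP fluorescence per well (488 nm excitation, 500-520 nm emission) by laser-scanning cytometry. Cells: HeLa EGFP-705 splicing reporter, 2 days compound exposure in Optimem/2% FCS.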

[19] = target: Rap guanine nucleotide exchange factor 3 (Homo sapiens) (UniProt O95398); assay: Counterscreen qHTS for agonist of cAMP-regulated guanine nucleotide exchange factor 3 (EPAC1) (AID 1645889); also: nearly all actives have a fitted effect of over 40% in size; also: potency is read from the fitted curve at half-maximal effect; as to activation: % of control where 0% means no effect
Procedure, shortened: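 Rap1B-BODIPY-GDP 250 nM + GDP 50 uM; cpds 7-pt, final 9.74 nM–152 uM (activator mode) or from 7.32 nM upwards (inhibitor mode); RT; FI 480/540 nm at 5 and 30 min, then ± cAMP, reread.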

[20] = target: Tumor susceptibility gene 101 protein (Homo sapiens) (UniProt Q99816); assay: qHTS Assay for Iinhibitors of HIV-1 Budding by Blocking the Interaction of PTAP/TSG101: Hit Validation (AID 651600); also: potency is read from the fitted curve at half-maximal effect; nearly all actives have a fitted effect of over 70% in size
Procedure, shortened: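 FITC-PTAP peptide (50 nM final) binding to Tsg101 binding domain (10 uM final) was measured by polarization after 20 min at r.t. with compounds, in 10 mM HEPES pH 7.5 buffer with 0.15 M NaCl and 0.01% Tween 20.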

[21] = target: Lysosomal acid glucosylceramidase (Homo sapiens) (UniProt P04062); assay: Glucocerebrosidase-p2 (AID 348; in the data active = potency below about 10 µM; also: potency is read from the fitted curve at half-maximal effect); settings: purified GBA, blue fluorogenic substrate, 40 min
Procedure, shortened: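 Compounds titrated from 0.6 nM upwards against 0.2 nM enzyme in pH 5.9 citric acid/KH2PO4, taurocholate, tween-20; blue fluorogenic substrate 80 uM, 40 min room temperature, stopped and read Ex 365/Em 440 for AC50.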

[22] = target: Glucocorticoid receptor (Homo sapiens) (UniProt P04150); assay: GR-GFP Redistribution (AID 450;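 active = compounds whose dose series gives a full or clear partial fitted curve of increased nuclear translocation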; also: potency is read from the fitted curve at half-maximal effect); settings: U2OS GR-GFP nuclear translocation, laser cytometry, 2 h
[23] = target: 3',5'-cyclic-AMP phosphodiesterase 4B (Homo sapiens) (UniProt Q07343); assay: qHTS Assay for Inhibitors of PDE-IV (AID 607; active = well fitted activation curve with a large enough effect in the main read-out, with a control signal flat, not every such curve was filed as active; also: % of control where 0% means no effect)
Procedure, shortened: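 The readout is membrane depolarisation from a cAMP-sensing CNG channel, detected with a potential dye at ex 535/em 590. Cells were HEK293-derived (endogenous PDE-IV) at 1000 cells/well, titrated up to 22.9 uM final.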

[24] = qHTS Assay for Identification of Small Molecule Agonists for Hypoxia Response Element Signaling Pathway (AID 914; active = well fitted activation curve with a large enough effect in the signal ratio, with a control signal flat, not every such curve was filed as active; the % refers to the signal ratio; also: potency is read from the fitted curve at half-maximal effect); settings: ME-180 (cervical carcinoma) HRE-bla reporter, beta-lactamase ratio, CoCl2, 17 h; activation: active compounds read high
Procedure, shortened: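 HRE-bla ME-180 cells, overnight plating in Opti-MEM with 0.5% dialyzed FBS; cpd titration + EC50 CoCl2, 17 h, 37 degrees Celsius; CCF4 2.5 h RT; 460/530 nm ratio; AC50.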

[25] = target: Dual specificity protein kinase CLK4 (Homo sapiens) (UniProt Q9HAZ1); assay: qHTS Assay for Inhibitors of CDC-like Kinase 4 (ADP-FP Assay) (AID 1795);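 also: recombinant human CLK4 phosphorylating RS repeat peptide at 1 µM ATP; % is scaled to controls: 0 for no effect and ±100 for the full control effect; nearly all actives have a fitted effect of over 60% in size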
Procedure, shortened: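 Kinase activity was measured as ADP production using Transcreener orange tracer (4 nM) and ADP antibody (1 ug/mL) fluorescence polarization, with ADP calculated from a calibration curve. The 1 h reaction contained 6.25 nM Clk4, 1 uM ATP and 100 uM RS peptide at pH 7.5 with Mg2+.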

COc1cccc(-c2cncnc2NCc2ccccc2OC)c1
inactive: activity change, negative = inhibition [1] -3.02% | outcome [3] | Potency [4] > 46 µM | Potency [5] | outcome [7] | Potency [12] | Potency [13] | Potency [14] | Potency [15]
active: Potency [2] 3.98 µM | Potency [6] 0.501 µM | Potency [8] 7.94 µM | Potency [9] 2 µM | Potency [10] 14.1 µM | Potency [11] 15.8 µM | Potency [16] 44.1 µM

CCOC(=O)C1(O)Oc2cc(OC)cc(OC)c2C(=O)C1c1ccccc1 (stereo not given)
inactive: outcome [7] | Potency [17] | Potency [18] | Potency [12] | Potency [13] | Potency [14] | Potency [15] | Potency [16]

Cc1ccc(CNC(=O)COc2ccc(C(=O)c3ccc(F)cc3)cc2)cc1
inactive: Potency [13] | Potency [14] | Potency [15] | Potency [16] | Potency [19]

Oc1ccc2ccc3cccc[n+]3c2c1
active: Potency [20] 4.11 µM | Potency [14] 112 µM | Potency [15] 100 µM | Potency [19] 39.8 µM
inactive: Potency [13] | Potency [16]

CCOc1ccc(/C=C2\SC(=S)N(NS(=O)(=O)c3ccc(C)cc3)C2=O)cc1OC
inactive: Potency [14] | activation [15] 5.33% [at 17.1 µM, percent relative to cAMP agonist control] | Potency [16] | activation [19] -1.1% [at 30.8 µM]
active: Potency [13] 56.2 µM

CCN(CC)c1nc2ccccc2n(Cc2cccc(OC)c2)c1=O
inactive: Potency [13] | Potency [14] | Potency [15] | Potency [16] | Potency [19]

CCC(Oc1ccccc1)C(=O)Nc1ccccc1N1CCCCC1 (stereo not given)
inactive: Potency [13] | Potency [14] | Potency [15] | Potency [16] | Potency [19]

CN1CCN(c2ncc3nc(-c4cccs4)c(=O)n(CCc4ccccc4)c3n2)CC1
active: Potency [2] 2.51 µM | Potency [24] 3.16 µM
inactive: Potency [21] > 11.4 µM | Potency [22] > 9.22 µM | Potency [4] > 46 µM | Potency [23] | outcome [7] | Potency [10] | Potency [11] | Potency [25] | Potency [12] | Potency [13] | Potency [14] | Potency [15] | Potency [16]
